The panel holds about 79,000 compounds, 15% with a hit somewhere; the sample as a whole holds those more often. A number with no mark means an inactive call. Calls of active or inactive are those of the source. No stated cut-off is given here; in the data, active means growth inhibition above about 70%; inactive means the rest.

The experiment in a line: NCI Yeast Anticancer Drug Screen. Data for the cln2 rad14 strain (AID 165).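 Further: 0% = growth equal to vehicle treated cultures.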 The note with it: S. cerevisiae cln2 rad14 strain, at 5.0 µM (retest, dose inferred, filed as 0.5), stronger effect = higher value. An outline of the steps: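 Yeast carrying cln2 and rad14 alterations (cell cycle control and DNA damage repair) were exposed to compounds. Growth inhibition was measured against vehicle-treated controls.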
Regarding `CCOC(=O)C1C(O)=C(P(=O)(C2=C(O)C(C(=O)OCC)C(c3ccc(OC(C)=O)cc3)C(C(=O)O)C2=O)N(CCCl)CCCl)C(=O)C(C(=O)O)C1c1ccc(OC(C)=O)cc1` (stereo unspecified), the growth inhibition was -5%. Regarding `c1ccc([As+](c2ccccc2)(c2ccccc2)c2cccc3ccccc23)cc1`, the growth inhibition is 86% (active).

`CCCCCCCCc1ccc(OCCN(CCCl)CCCl)cc1`: the growth inhibition is -2%. In the case of `S=C=NCCc1ccccc1` it was 2%; in that of `COC1=C(Cl)C(=O)c2ccccc2C1=O`, -2%. In the case of `CN(C)c1ccc(N=Nc2cccc(C(=O)[O-])c2)cc1.CN(C)c1ccc(N=Nc2cccc(C(=O)[O-])c2)cc1.NC1CCCCC1N.O=[N+]([O-])O.[Pt+4]` it was 28%; in that of `CCOC(=O)c1ccc(N=Cc2ccc(N(CCCl)CCCl)cc2C)cc1`, -8%; in that of `O=c1s[se]c2ccccc12`, 21%.

With `CC1CCC2(OC1)OC1C(O)C3C4CCC5CC(OC6OC(CO)C(OC7OC(CO)C(O)C(OC8OCC(O)C(O)C8O)C7OC7OC(CO)C(O)C(OC8OC(CO)C(O)C(O)C8O)C7O)C(O)C6O)C(O)CC5(C)C4CCC3(C)C1C2C` (stereo unspecified), the growth inhibition was 72% (active).

For the molecule `CN(C)c1ccc(/C=C/c2cc3scc(-c4ccccc4)[n+]3c3ccccc23)cc1`, the growth inhibition is -3%.

Turning to `CSCCC([NH-])C(=O)O.CSCCC([NH-])C(=O)O.[Zn+2]` (stereo unspecified), the growth inhibition is 4%. On to `O=C(O)CN1CCN(CC(=O)O)CC(=O)[O][Hg][O]C(=O)C1`, for which the growth inhibition is 99% (active). The result for `Cc1c2ccncc2c(CN(CCCl)CCCl)c2c3ccccc3n(C)c12` reads 6%; that for `COc1ccc(P2(=S)Oc3ccc(C(c4ccccc4)(c4ccccc4)c4ccccc4)cc3O2)cc1` (stereo unspecified), 24%.

Regarding `Cc1cc[n+](C2=C(Nc3c(C)cccc3C)C(=O)c3ccccc3C2=O)cc1`, the growth inhibition is -7%. The result for `C(#C[PH+](c1ccccc1)c1ccccc1)c1ccccc1.C(#C[PH+](c1ccccc1)c1ccccc1)c1ccccc1.C(#C[PH+](c1ccccc1)c1ccccc1)c1ccccc1.[C-]#[O+].[C-]#[O+].[C-]#[O+].[Cr]` reads 31%; that for `CC(=O)O.[RuH].c1ccc([PH+](c2ccccc2)c2ccccc2)cc1.c1ccc([PH+](c2ccccc2)c2ccccc2)cc1.c1ccc([PH+](c2ccccc2)c2ccccc2)cc1`, -9%. As for `O=C(N/N=C/c1cc(Br)cc(Br)c1[O-])c1ccccc1O.O=C(N/N=C/c1cc(Br)cc(Br)c1[O-])c1ccccc1O.[Ni+2]`, the growth inhibition is 93% (active). As for `O=C(C[n+]1ccccc1)C1CCc2ccccc2C1` (stereo unspecified), the growth inhibition is 0%. The result for `CC(=O)[O-].CC(=O)[O-].O=C(N/N=C/c1cc(Cl)cc(Cl)c1[OH2+])c1ccncc1.[Zn+2]` reads 0%; that for `ClCCN(CCCl)CCN1c2ccc3ccccc3c2Sc2ccc3ccccc3c21`, 2%. With `C=CCc1cc(Cl)ccc1OC(=O)N(C)C`, the growth inhibition is 6%.

As for `CC(=O)[O][Sn]([CH3])([CH3])[c]1ccccc1`, the growth inhibition is -13%. The result for `NCCNCCNCCNCCN` (tested in a mixture with another compound) reads 2%. The result for `CC(=O)[CH-]C(C)=O.CC(=O)[CH-]C(C)=O.[O-]c1ccccc1.[O-]c1ccccc1.[Ti+4]` reads 21%; that for `NC(=O)c1ccc(C(=O)Nc2ccc([As](=O)(O)O)cc2)cc1`, 2%; that for `[C-]#[O+].[C-]#[O+].[CH3][Sn]([CH3])[c]1ccccc1.[Fe+5].[c-]1[c-][c-][cH-][c-]1`, -8%.

For the molecule `CC(C)(C)S.[Hg]`, the growth inhibition is 99% (active). In the case of `O=C(O)C(O)(c1ccc(-c2ccccc2)cc1)c1ccc(-c2ccccc2)cc1` it was 5%. In the case of `Cc1ccc2c(-c3ccccc3)c3ccccc3[s+]c2c1` it was 1%; in that of `CCOC(=O)[C]1([Pb]([CH3])([CH3])[CH3])N=NC(C(=O)OC)=C1C(=O)OC` (stereo unspecified), 4%; in that of `CCCNC1=C(C)C(=O)C2=C(C1=O)[C@H](COC(N)=O)[C@]1(OC)[C@@H]3N[C@@H]3CN21`, 5%.

Turning to `CC(=O)c1ccc(-[n+]2c(C)cc(-c3ccccc3)cc2C)cc1`, the growth inhibition was 3%. The result for `CN1C(=O)C23CC4=CC=CC(O)C4N2C(=O)C1(CO)SS3` (stereo unspecified) reads 99% (active). The result for `CCN1CCC(O)(c2ccc(O)cc2)C(C(=O)c2ccc(O)cc2)C1` (stereo unspecified) reads 18%; that for `CCCCCCCC[As](C)(=O)O`, -72%.

Source of the values: PubChem BioAssay (NCI).
